This is part of a sample that, as a whole, favours compounds with a hit. Of some 83,000 tested, about 20% had one in any assay.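 For each line, cells grew in 96-well plates with the test compound present at a single concentration for 48 hours.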 The source made the active and inactive calls.
Each molecule was assayed on OVCAR-8 ovarian (assay: NCI-60 one-dose screen, 48 h (100 = growth as untreated, 0 = no growth, -100 = all killed)). Conditions: 10 µM.
Experimental: Growth inhibition of the OVCAR-8 human tumor cell line is measured as a screen for anti-cancer activity. Cells are grown in 96 well plates and exposed to the test compound for 48 hours. Compounds are tested at a single concentration, which is 10^-5 M for most compounds. The reported endpoint is percent growth (GI% or GIPRCNT), where numbers from 0 - 100% represent growth inhibition, and numbers from -100% - 0 represent cell death. For example, a value of 40 represents 60% growth inhibition. A value of 0 means no net growth occurred over the course of the experiment. A value of -40 indicates 40% of cells at the beginning of the experiment died by the end of the experiment. A value of -100 means all cells are dead at the end of the experiment.
NCI-60 Human Tumor Cell Lines Screen was performed using the standard one-dose NCI protocol, which is described in more detail at https://dtp.cancer.gov/discovery_development/nci-60/default.htm.
Compounds with GIPRCNT values below 10 were considered active. Activity score was based on GIPRCNT using the following formula: […]
Score is 0 for GIPRCNT values of 100 or above, 50 for GIPRCNT values of 0, and 100 for GIPRCNT values of -100.

Structure (SMILES)	growth
COc1cccc(-c2nnc(COc3ccc(-c4nc5ccc(C)cc5[nH]4)cc3OC)o2)c1	46.9% (inactive)
N#C/C(=C/c1cc([N+](=O)[O-])ccc1Cl)C(N)=O	82.5% (inactive)
C/C=C\COc1cc(C)c(Cl)cc1Cl	99.4% (inactive)
CCc1nn2c(-c3cc(OC)c(OC)c(OC)c3)c(-c3cc(OC)c(OC)c(OC)c3)nc2s1	95.6% (inactive)
COc1cc(/C=C/C(=O)c2cc(-c3ccccc3)ccc2O)cc(OC)c1OC	60.8% (inactive)
Oc1ccc(Cn2cc3c(c2-c2ccccc2)CCc2cnoc2-3)cc1	100% (inactive)
O=C(NC1CCN(Cc2ccccc2)CC1)c1cc(-c2ccncc2)nc2ccc(Cl)cc12	18.4% (inactive)
COc1ccc(NC(=O)CCn2cnc3c(cc(-c4ccccc4)n3-c3ccccc3)c2=O)cc1	102% (inactive)
CC(C)OP(=O)(O)c1ncc(-c2ccc(C(F)(F)F)cc2)c(NC2CCCCCC2)n1	52.3% (inactive)
CC(C)(C)c1ccc(OCCCCCCN2CCNCC2)cc1	89.7% (inactive)
Cc1cc(C(C)(C)CC(C)(C)C)ccc1OCCOCC[N+](C)(C)Cc1ccccc1	18.7% (inactive)
N/C(=N\O)c1cn(C2OC(CO)C(O)C2O)c2ncnc(N)c12 (stereo not given)	-14.4% (active)
COc1ccc(/C=C2\SC(=S)N(CCCN3CCOCC3)C2=O)c(OC)c1	96.1% (inactive)
Nc1c(CNCc2nnn(Cc3ccccc3)c2N)nnn1Cc1ccccc1	99.8% (inactive)
CCCn1c(=O)c2c(nc(-c3cccc(OCCCCl)c3)n2C)n(CCC)c1=O	33.9% (inactive)
CC(C)C[C@H](NC(=O)Cn1ccc2ccccc2c1=O)B(O)O	88.2% (inactive)
CCCCCc1cc[n+](CC(=O)c2ccc(Cl)cc2)cc1	98.8% (inactive)
COc1ccc(S(=O)(=O)Nc2ccc(OCc3nnc(-c4ccc(Cl)cc4)o3)c(F)c2)cc1	60.4% (inactive)
CCOC(=O)CSC(=S)SCC(=O)OCC	93% (inactive)
CC(C)OCc1cc(CN2CCN(c3cccc(Cl)c3)CC2)c(O)c2ncccc12	-15.2% (active)

Structure (SMILES)	growth
O=C(c1ccccc1)C(Nc1ccccc1)c1ccccc1 (stereo not given)	87% (inactive)
COc1ccc(-c2oncc2-c2cc(OC)c3c(c2)OCO3)cc1	35.6% (inactive)
Nc1ncc(-c2ccc(C(F)(F)F)cc2)c(NC2CCCCCC2)n1	19.4% (inactive)
CC(=O)Nc1nc(C)c(C(=O)N/N=C/c2cccn2C)s1	101% (inactive)
N#CCC1CCCC1	98.9% (inactive)
Cc1ccc2nc3[nH]c(=O)[nH]c(=O)c3c(N)c2c1	88.5% (inactive)
COc1ccc(C2C=C(c3ccc(Cl)cc3)N=C3SC=CN32)c(Br)c1 (stereo not given)	67.3% (inactive)
CS(=O)(=O)Nc1ccc([N+](=O)[O-])cc1Oc1ccccc1	92.1% (inactive)
CN1/C(=C\C(I)C(I)C2=[N+](C)c3ccccc3C2(C)C)C(C)(C)c2ccccc21 (stereo not given)	7.15% (active)
O=C(CSc1nnc(-c2ccc(Cl)cc2)o1)c1ccccc1	96.2% (inactive)
N=C(N)c1ccc(-c2ccc(-c3cccs3)s2)nc1	55.7% (inactive)
CN(C)c1ccc2c(c1)OC(N)=C(C#N)C2c1ccc2c(c1)CCO2 (stereo not given)	24.1% (inactive)
COc1cc2ccnc(C=O)c2cc1OC	44.2% (inactive)
CCn1nc(-c2ccc(C(=O)OC)cc2)nc2c(=O)n(C)c(=O)nc1-2	45.8% (inactive)
CCCCCCCCCCCC(c1ccccc1)N(C)C (stereo not given)	97.7% (inactive)
COc1ccc(C(=O)c2sc3nc(-c4cccs4)ccc3c2N)cc1OC	53% (inactive)
Fc1cc(-c2ncc(-c3cc(F)c(F)c(F)c3)c(NC3CCCCCC3)n2)cc(F)c1F	102% (inactive)
Cn1c(N)c(N=Cc2ccccc2)c(=O)n(C)c1=O	110% (inactive)
NC1CCC(Nc2nc(NCc3ccc(-c4cccs4)nc3)c3ncn(C4CCCC4)c3n2)CC1 (stereo not given)	12.2% (inactive)
N#Cc1cnc2ccc(NCc3cnc[nH]3)cc2c1Nc1ccc(F)c(Cl)c1	46.6% (inactive)
